Measurements from the supplement of paper PMC10849652.
About 7,900 targets were measured; listed, in parts, are those with a hit and a random draw of the rest. About 0.6% of all pairs of compound and target were hits.

Assays:
Assay in all cases: log2 fold change, soluble protein after heating vs DMSO (PISA); higher = thermal stabilisation; K562 cells, 10 uM, 30 min; active = over 0.2 and 3.5 SD of the protein, either way, in both replicates (recomputed)
[1] = compound: CC1=C(C=C(C=C1)NC(=O)C2=CC(=CC=C2)C(C)(C)C#N)NC3=CC4=C(C=C3)N=CN(C4=O)C
Summary of the method: (§1)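 K562 cells at 2×10^6 cells/mL were exposed to 10 μM compound for 30 min, then aliquots were heated for 3 min across 48°C-58°C, pooled, and extracted in PBS containing 0.5% NP-40 at 4°C. The supernatant after 21,000xg for 90 min was taken as soluble protein and measured by TMTpro 16plex LC-MS/MS with channel sums equalised. Thermal stability is reported relative to control samples, with values from duplicates. Fold changes are given on a log2 scale.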

[2] = compound: CC1=C(C=C(C=C1)NC(=O)C2=CC(=CC=C2)N(C)C)NC(=O)C3=CC=C(C=C3)O
Summary of the method: as §1

[3] = compound: CC1=CC=C(C=C1)SC2=C3C=C(SC3=CN=C2)C(=O)N
Summary of the method: as §1

[4] = compound: CC1=NC(=CC=C1)C2=C(N=C(N2)C(C)(C)C)C3=CC4=NC=CN=C4C=C3
Summary of the method: as §1

[5] = compound: CCCCN(Cc1ccc(C(=O)NO)cc1)C(=O)Nc1ccccc1 [Nexturastat A]
Summary of the method: as §1

[6] = compound: CCCS(=O)(=O)Nc1ccc(F)c(C(=O)c2c[nH]c3ncc(-c4ccc(Cl)cc4)cc23)c1F [vemurafenib]
Summary of the method: as §1

[7] = compound: CCCS(=O)(=O)Nc1ccc(F)c(C(=O)c2c[nH]c3ncc(Cl)cc23)c1F
Summary of the method: as §1

[8] = compound: CCCc1cc(C)[nH]c(=O)c1CNC(=O)c1cc(-c2ccnc(N3CCN(C)CC3)c2)cc2c1cnn2C(C)C
Summary of the method: as §1

[9] = compound: CCN(CC)Cc1ccc2cc(COC(=O)Nc3ccc(C(=O)NO)cc3)ccc2c1 [givinostat]
Summary of the method: as §1

[10] = compound: CCN(CCCOc1ccc2c(Nc3cc(CC(=O)Nc4cccc(F)c4)[nH]n3)ncnc2c1)CCOP(=O)(O)O [barasertib]
Summary of the method: as §1

[11] = compound: CC[C@@H]1C(=O)N(C)c2cnc(Nc3ccc(C(=O)NC4CCN(C)CC4)cc3OC)nc2N1C1CCCC1
Summary of the method: as §1

[12] = compound: CC[C@@H]1C(=O)N(C)c2cnc(Nc3ccc(C(=O)N[C@H]4CC[C@H](N5CCN(CC6CC6)CC5)CC4)cc3OC)nc2N1C(C)C [volasertib]
Summary of the method: as §1

[13] = compound: CC[C@H](C)N1C=C(C2=C(C=C(C=C21)C3=CN=C(C=C3)N4CCNCC4)C(=O)NCC5=C(C=C(NC5=O)C)C)C
Summary of the method: as §1

[14] = compound: CC[C@H](C)[C@@H](C(=O)N[C@@H]([C@@H](C)O)C(=O)N[C@@H](CC(C)C)C(=O)[C@]1(CO1)C)NC(=O)[C@H]([C@@H](C)CC)N(C)C(=O)C [epoxomicin]
Summary of the method: as §1

[15] = compound: CCn1c(C(=O)N(C2CC2)C2CC2)cc2c3c(ncn3C)c(Nc3cc(C)n(C)n3)nc21
Summary of the method: as §1

[16] = compound: CCn1cc(-c2ccnc3[nH]c(-c4cccc(CN(C)C)c4)cc23)c(-c2ccc(NC(=O)N(C)C)cc2)n1
Summary of the method: as §1

[17] = compound: CN(C)CC(=O)Nc1ccc2[nH]c(=O)c3ccccc3c2c1
Summary of the method: as §1

[18] = compound: CN(CCOC1=CC=C(C=C1)C[C@H]2C(=O)NC(=O)S2)C3=CC=CC=N3 (racemic) [rosiglitazone]
Summary of the method: as §1

[19] = compound: CN1C2=C(C3=C1C(=O)N(N=C3)CC4=CC(=CC=C4)N)SC(=C2)S(=O)C
Summary of the method: as §1

[20] = compound: CN1CCC(CNc2ccc3ncc(-c4cccc(OC(F)(F)F)c4)n3n2)CC1
Summary of the method: as §1

Measured: log2 fold change

CSE1L (UniProt P55060)
inactive: [1] 0.021 | [2] -0.006 | [3] 0.068 | [4] 0.083 | [5] -0.068 | [6] 0.029 | [7] 0.063 | [8] 0.009 | [9] 0.004 | [10] 0.042 | [13] 0.047 | [14] 0.03 | [15] 0.002 | [16] -0.068 | [17] 0.008 | [18] 0.047 | [19] -0.095 | [20] -0.181
active: [11] -0.209 | [12] -0.403

CCDC9 (UniProt Q9Y3X0)
Chain of UniProt Q9Y3X0 (Q9Y3X0 whole entry, looked up): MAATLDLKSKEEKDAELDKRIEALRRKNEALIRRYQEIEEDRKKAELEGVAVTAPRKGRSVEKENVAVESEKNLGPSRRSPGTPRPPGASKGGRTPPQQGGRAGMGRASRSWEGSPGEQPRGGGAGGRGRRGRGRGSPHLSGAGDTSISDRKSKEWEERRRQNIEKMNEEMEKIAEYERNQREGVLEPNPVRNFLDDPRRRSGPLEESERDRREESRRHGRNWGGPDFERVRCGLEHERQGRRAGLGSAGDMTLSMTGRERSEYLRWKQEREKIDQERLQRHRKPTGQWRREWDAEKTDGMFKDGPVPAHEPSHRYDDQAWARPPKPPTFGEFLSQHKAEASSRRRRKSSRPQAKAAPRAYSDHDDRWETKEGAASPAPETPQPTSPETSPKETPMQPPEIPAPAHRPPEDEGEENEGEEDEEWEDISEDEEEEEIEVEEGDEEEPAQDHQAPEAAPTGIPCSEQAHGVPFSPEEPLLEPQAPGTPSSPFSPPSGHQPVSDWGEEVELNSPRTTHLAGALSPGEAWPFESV
inactive: [1] -0.042 | [2] 0.007 | [3] 0.019 | [4] 0.055 | [5] 0.119 | [6] -0.007 | [7] -0.009 | [8] -0.004 | [9] -0.069 | [10] 0.021 | [11] 0.081 | [12] 0.127 | [13] -0.051 | [14] -0.018 | [15] 0.032 | [16] 0.051 | [17] 0.002 | [18] 0.021 | [19] 0.025 | [20] 0.009

CNOT2 (UniProt Q9NZN8)
Chain of UniProt Q9NZN8 (Q9NZN8 whole entry, looked up): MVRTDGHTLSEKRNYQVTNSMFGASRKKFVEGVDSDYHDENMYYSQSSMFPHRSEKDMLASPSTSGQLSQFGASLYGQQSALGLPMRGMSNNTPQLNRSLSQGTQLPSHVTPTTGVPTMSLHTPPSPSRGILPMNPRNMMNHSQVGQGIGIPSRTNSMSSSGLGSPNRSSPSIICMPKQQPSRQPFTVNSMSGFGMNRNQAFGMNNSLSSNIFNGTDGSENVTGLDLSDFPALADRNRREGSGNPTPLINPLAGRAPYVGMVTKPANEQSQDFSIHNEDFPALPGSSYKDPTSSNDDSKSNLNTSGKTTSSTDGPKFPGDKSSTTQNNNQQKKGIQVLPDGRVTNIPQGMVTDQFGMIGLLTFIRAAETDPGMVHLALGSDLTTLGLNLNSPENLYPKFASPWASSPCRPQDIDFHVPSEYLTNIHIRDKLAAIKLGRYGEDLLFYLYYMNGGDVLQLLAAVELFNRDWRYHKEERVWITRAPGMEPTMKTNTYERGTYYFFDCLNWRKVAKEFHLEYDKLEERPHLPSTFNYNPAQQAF
inactive: [1] -0.075 | [2] 0.136 | [3] -0.027 | [4] 0.008 | [5] 0.017 | [6] -0.03 | [7] 0.006 | [8] -0.018 | [9] 0.059 | [10] 0.01 | [11] -0.035 | [12] -0.168 | [13] 0.021 | [14] -0.034 | [15] -0.05 | [16] 0.085 | [17] 0.015 | [18] 0.007 | [19] 0.062 | [20] -0.027

CD55 isoform 7 (UniProt P08174)
active: [20] 0.228
inactive: [1] 0.037 | [2] -0.006 | [3] 0.021 | [4] 0.049 | [5] 0.072 | [6] -0.031 | [7] -0.053 | [8] 0.088 | [9] 0 | [10] -0.057 | [11] 0.172 | [12] 0.096 | [13] -0.031 | [14] 0.086 | [15] 0.02 | [16] -0.006 | [17] -0.042 | [18] -0.078 | [19] -0.005

COX5B (UniProt P10606)
Chain of UniProt P10606 (P10606 whole entry, looked up): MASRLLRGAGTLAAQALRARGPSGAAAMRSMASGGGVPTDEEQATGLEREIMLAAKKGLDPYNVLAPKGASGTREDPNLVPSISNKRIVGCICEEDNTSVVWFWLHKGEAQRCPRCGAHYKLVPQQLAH
active: [20] 0.541
inactive: [1] -0.038 | [2] -0.096 | [3] 0.037 | [4] -0.008 | [5] -0.043 | [6] 0.037 | [7] -0.044 | [8] 0.013 | [9] 0.065 | [10] 0.034 | [11] 0.06 | [12] -0.02 | [13] -0.047 | [14] 0.192 | [15] -0.051 | [16] -0.043 | [17] -0.013 | [18] -0.01 | [19] -0.037

CDAN1 (UniProt Q8IWY9)
inactive: [1] 0.039 | [2] 0.046 | [3] -0.071 | [4] -0.022 | [5] -0.192 | [6] -0.067 | [7] 0.077 | [8] 0.022 | [9] 0.023 | [10] 0.002 | [11] -0.079 | [12] -0.15 | [13] -0.041 | [14] 0.014 | [15] 0.04 | [16] -0.047 | [17] -0.058 | [18] 0.045 | [19] -0.022 | [20] -0.001

CBX5 (UniProt P45973)
Chain of UniProt P45973 (P45973 whole entry, looked up): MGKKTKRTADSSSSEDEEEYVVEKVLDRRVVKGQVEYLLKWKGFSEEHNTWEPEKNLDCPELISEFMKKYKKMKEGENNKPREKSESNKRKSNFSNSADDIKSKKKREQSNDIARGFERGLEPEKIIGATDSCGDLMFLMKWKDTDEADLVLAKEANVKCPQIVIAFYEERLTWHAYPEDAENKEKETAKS
inactive: [1] 0.051 | [2] 0.029 | [3] 0.073 | [4] 0.113 | [5] 0.027 | [6] 0.045 | [7] 0.085 | [8] -0.051 | [9] 0.043 | [10] -0.05 | [11] -0.033 | [12] -0.128 | [13] 0.048 | [14] -0.022 | [15] -0.034 | [16] -0.057 | [17] -0.034 | [18] -0.012 | [19] -0.121 | [20] -0.003

COX6B1 (UniProt P14854)
Chain of UniProt P14854 (P14854 whole entry, looked up): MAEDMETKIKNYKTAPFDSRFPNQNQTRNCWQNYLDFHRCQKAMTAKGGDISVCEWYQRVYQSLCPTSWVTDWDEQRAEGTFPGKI
inactive: [1] -0.006 | [2] -0.144 | [3] 0.136 | [4] 0.016 | [5] -0.001 | [6] 0.015 | [7] -0.005 | [8] -0.069 | [9] -0.025 | [10] 0.085 | [11] 0.036 | [12] 0.023 | [13] -0.013 | [14] 0.333 | [15] 0.046 | [16] -0.014 | [17] -0.081 | [18] 0.013 | [19] -0.054 | [20] 0.038

CALCOCO2 isoform 4 (UniProt Q13137)
Chain of UniProt Q13137 (Q13137 whole entry, looked up): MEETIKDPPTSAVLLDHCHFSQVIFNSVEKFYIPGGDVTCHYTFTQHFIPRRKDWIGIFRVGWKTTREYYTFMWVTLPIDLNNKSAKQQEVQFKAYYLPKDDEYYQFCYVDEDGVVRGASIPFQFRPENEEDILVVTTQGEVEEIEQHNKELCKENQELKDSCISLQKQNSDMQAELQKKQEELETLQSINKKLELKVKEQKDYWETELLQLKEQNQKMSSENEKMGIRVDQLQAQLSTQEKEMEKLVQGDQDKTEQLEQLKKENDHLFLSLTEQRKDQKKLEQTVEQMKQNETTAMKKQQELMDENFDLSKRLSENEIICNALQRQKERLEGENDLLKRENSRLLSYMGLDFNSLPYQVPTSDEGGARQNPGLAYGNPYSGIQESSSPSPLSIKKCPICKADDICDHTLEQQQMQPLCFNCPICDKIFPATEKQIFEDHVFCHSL
inactive: [1] -0.005 | [2] -0.008 | [3] 0.006 | [4] 0.012 | [5] 0.019 | [6] 0.012 | [7] -0.037 | [8] -0.052 | [9] 0 | [10] 0.022 | [13] -0.024 | [14] 0.035 | [15] 0.089 | [16] 0.059 | [17] 0.01 | [18] 0 | [19] 0.055 | [20] -0.149
active: [11] -0.634 | [12] -0.471

CNDP2 (UniProt Q96KP4)
inactive: [1] 0.021 | [2] -0.013 | [3] 0.04 | [4] 0.043 | [5] -0.131 | [6] 0.016 | [7] 0.003 | [8] -0.052 | [9] -0.087 | [10] -0.004 | [11] -0.037 | [12] 0.014 | [13] -0.003 | [14] -0.012 | [15] 0.014 | [16] -0.1 | [17] -0.002 | [18] 0.016 | [19] -0.103 | [20] -0.149

CIT isoform 4 (UniProt O14578)
inactive: [1] -0.105 | [2] 0.017 | [3] -0.003 | [4] -0.032 | [5] -0.02 | [6] -0.012 | [7] 0.01 | [8] 0.002 | [9] 0.033 | [10] 0.047 | [11] 0.068 | [12] -0.225 | [13] 0.134 | [14] 0.017 | [15] -0.041 | [16] -0.033 | [17] -0.037 | [18] 0.057 | [19] 0 | [20] -0.033

CBR1 (UniProt P16152)
Chain of UniProt P16152 (P16152 whole entry, looked up): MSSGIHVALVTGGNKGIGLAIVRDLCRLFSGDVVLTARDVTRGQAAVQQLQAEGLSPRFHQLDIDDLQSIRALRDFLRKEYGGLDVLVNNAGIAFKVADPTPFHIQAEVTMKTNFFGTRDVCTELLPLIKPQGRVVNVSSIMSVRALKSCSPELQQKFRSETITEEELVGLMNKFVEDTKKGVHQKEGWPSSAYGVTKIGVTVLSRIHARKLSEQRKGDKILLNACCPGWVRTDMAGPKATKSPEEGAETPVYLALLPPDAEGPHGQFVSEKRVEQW
inactive: [1] 0.006 | [2] -0.023 | [3] 0.005 | [4] 0.038 | [5] -0.032 | [6] -0.001 | [7] 0.074 | [8] 0.051 | [9] 0.005 | [10] 0.025 | [11] -0.001 | [12] -0.041 | [13] -0.017 | [14] 0.06 | [15] -0.006 | [16] 0 | [17] 0.005 | [18] 0.013 | [19] -0.077 | [20] 0.077

CPT2 (UniProt P23786)
Chain of UniProt P23786 (P23786 whole entry, looked up): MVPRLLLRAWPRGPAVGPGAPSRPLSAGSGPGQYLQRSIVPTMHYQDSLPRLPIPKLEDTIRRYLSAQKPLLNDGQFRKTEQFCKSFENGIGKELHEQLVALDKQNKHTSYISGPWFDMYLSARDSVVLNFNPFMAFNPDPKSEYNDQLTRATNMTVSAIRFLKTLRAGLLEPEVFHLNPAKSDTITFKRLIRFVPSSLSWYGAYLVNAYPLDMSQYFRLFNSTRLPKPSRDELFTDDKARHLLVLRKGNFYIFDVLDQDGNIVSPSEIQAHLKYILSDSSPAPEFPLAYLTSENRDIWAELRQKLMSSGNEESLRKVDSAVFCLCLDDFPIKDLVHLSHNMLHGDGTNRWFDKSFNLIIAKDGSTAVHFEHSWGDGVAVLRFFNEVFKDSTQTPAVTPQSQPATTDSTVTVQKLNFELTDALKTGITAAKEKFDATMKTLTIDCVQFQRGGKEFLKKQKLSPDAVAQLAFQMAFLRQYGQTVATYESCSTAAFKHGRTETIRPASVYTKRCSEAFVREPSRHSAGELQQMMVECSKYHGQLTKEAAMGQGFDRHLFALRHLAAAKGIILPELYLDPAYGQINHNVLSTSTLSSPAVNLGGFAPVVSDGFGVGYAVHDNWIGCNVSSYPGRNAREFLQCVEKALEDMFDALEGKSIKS
active: [12] 0.912 | [20] -0.613
inactive: [1] 0.313 | [2] -0.105 | [3] 0.035 | [4] 0.019 | [5] -0.417 | [6] 0.042 | [7] 0.007 | [8] 0.016 | [9] 0.474 | [10] 0.013 | [11] 0.235 | [13] -0.019 | [14] 0.011 | [15] 0.109 | [16] 0.384 | [17] 0.088 | [18] 0.056 | [19] -0.136

CDK5RAP1 (UniProt Q96SZ6)
inactive: [1] 0.014 | [2] -0.04 | [3] 0.002 | [4] 0.05 | [5] -0.065 | [6] -0.007 | [7] -0.035 | [8] 0.066 | [9] -0.166 | [10] -0.005 | [11] -0.119 | [12] -0.064 | [13] 0.071 | [14] 0.033 | [15] 0.001 | [16] -0.086 | [17] -0.006 | [18] 0.036 | [19] -0.074
active: [20] -0.254

CSTF3 (UniProt Q12996)
Chain of UniProt Q12996 (Q12996 whole entry, looked up): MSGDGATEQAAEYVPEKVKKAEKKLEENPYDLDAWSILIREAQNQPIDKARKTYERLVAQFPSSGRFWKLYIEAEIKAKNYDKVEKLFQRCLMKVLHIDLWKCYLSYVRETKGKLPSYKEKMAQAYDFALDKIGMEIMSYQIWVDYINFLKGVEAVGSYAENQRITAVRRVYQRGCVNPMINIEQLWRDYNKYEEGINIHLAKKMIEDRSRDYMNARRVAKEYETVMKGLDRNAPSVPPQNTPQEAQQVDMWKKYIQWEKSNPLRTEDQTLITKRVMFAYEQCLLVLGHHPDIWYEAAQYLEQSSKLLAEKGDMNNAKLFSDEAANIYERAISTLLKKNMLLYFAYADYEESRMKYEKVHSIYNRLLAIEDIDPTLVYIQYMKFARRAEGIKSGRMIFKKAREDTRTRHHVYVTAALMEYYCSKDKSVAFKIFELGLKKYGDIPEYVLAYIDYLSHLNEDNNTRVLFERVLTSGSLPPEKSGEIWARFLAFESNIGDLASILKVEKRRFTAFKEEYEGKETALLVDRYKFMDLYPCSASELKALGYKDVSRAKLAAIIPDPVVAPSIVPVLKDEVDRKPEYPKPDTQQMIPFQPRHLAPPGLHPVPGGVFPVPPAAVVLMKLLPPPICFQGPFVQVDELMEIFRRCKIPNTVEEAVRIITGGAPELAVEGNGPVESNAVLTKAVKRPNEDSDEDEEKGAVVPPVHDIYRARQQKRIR
inactive: [1] -0.038 | [2] 0.014 | [3] -0.005 | [4] 0.006 | [5] -0.072 | [6] -0.005 | [7] -0.008 | [8] -0.029 | [9] -0.05 | [10] 0.007 | [11] 0.061 | [12] 0.091 | [13] -0.028 | [14] -0.029 | [15] 0 | [16] -0.038 | [17] -0.002 | [18] 0.003 | [19] -0.048 | [20] 0.13

CLUH (UniProt O75153)
Chain of UniProt O75153 (O75153 whole entry, looked up): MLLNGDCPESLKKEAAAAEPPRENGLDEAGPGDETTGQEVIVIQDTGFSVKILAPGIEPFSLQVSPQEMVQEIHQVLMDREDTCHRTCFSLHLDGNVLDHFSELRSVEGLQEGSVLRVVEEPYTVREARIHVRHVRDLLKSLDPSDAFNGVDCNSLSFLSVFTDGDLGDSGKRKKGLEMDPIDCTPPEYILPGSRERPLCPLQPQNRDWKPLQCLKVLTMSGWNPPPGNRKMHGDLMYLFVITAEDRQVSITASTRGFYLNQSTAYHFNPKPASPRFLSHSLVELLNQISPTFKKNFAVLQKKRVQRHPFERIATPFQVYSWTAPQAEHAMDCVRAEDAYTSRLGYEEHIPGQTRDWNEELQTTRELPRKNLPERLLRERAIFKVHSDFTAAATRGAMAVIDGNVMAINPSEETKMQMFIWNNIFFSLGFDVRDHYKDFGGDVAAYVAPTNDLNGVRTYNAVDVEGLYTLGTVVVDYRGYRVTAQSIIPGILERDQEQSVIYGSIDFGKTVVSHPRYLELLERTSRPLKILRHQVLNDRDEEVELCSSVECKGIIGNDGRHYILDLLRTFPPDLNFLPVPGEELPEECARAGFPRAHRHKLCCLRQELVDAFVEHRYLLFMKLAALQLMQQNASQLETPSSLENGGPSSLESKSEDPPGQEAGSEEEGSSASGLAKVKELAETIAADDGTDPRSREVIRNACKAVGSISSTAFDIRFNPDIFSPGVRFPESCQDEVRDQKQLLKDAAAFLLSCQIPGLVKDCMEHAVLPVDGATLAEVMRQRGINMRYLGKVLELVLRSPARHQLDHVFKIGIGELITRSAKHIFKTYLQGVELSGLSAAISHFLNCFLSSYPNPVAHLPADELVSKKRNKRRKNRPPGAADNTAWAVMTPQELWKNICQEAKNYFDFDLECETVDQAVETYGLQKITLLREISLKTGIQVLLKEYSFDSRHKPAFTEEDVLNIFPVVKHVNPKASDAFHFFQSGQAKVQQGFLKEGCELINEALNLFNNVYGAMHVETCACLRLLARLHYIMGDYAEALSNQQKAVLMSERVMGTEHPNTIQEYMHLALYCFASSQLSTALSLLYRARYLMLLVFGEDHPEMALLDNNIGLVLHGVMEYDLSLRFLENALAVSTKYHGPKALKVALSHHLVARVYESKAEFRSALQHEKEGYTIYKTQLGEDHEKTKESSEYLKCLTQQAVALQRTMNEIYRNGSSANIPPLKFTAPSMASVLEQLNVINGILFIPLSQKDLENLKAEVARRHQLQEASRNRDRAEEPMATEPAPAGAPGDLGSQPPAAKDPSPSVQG
active: [12] 0.632 | [20] 0.387
inactive: [1] -0.017 | [2] -0.08 | [3] -0.002 | [4] -0.072 | [5] -0.022 | [6] 0.047 | [7] -0.03 | [8] 0.049 | [9] 0.016 | [10] 0.033 | [11] 0.225 | [13] 0.015 | [14] -0.028 | [15] 0.047 | [16] -0.113 | [17] 0.094 | [18] 0.134 | [19] 0.019
